From PubChem BioAssay
ssDAF-12 act = activators of S. stercoralis DAF-12 nuclear receptor; actives 1% (n = 370,000); activation, % at 6.8 µM; AID 652126; HEK293 ssDAF-12/GRIP1 lit1-tk-luc reporter, luminescence; % of 3 µM dafachronic acid response;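 active = activation above the mean over all tested compounds plus 3 SD, cut at about 0.9% in these data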;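 note: 0% = DMSO-only wells and 100% = 3 µM delta7-dafachronic acid wells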
AHR activator = activates the human aryl hydrocarbon receptor | P35869 | AHR-responsive luciferase reporter cells, luminescence | activation, % at 5 µM | actives 2.5% (n = 320,000) | AID 2796; in the data active = activation above about 47%;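 note: 0% = vehicle wells and 100% = reference agonist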
Target sequence (P35869 whole entry, looked up): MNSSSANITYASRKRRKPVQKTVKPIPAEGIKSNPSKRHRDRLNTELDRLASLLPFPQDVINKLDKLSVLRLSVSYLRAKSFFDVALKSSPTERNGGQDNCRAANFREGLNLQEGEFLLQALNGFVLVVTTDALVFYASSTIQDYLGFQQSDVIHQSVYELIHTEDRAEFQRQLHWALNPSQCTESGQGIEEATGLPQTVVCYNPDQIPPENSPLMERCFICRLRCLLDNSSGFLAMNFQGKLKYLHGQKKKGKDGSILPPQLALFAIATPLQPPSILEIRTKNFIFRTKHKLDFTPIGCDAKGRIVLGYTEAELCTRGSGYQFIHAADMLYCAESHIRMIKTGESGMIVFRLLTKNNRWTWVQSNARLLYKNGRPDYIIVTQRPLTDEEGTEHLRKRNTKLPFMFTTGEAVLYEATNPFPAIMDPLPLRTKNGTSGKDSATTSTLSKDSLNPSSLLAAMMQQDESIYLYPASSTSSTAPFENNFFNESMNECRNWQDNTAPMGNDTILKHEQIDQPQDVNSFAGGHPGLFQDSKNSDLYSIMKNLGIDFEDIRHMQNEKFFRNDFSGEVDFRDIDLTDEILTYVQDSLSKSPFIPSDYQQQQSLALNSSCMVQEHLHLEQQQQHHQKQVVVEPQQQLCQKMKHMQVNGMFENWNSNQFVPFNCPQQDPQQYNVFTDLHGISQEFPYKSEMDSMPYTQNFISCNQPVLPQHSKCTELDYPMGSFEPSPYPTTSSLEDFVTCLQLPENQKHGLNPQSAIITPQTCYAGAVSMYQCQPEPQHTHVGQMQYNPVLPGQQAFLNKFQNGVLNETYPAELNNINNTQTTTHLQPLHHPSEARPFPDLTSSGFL
hcDAF12 agonist = H. contortus DAF-12 activation, primary screen; HEK293 hcDAF-12 lit1-tk-luc reporter, luminescence; 0% DMSO, 100% Δ7-dafachronic acid; AID 652067; activation, % at 6.8 µM; actives 1.4% (n = 370,000);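 active = activation above the mean of all tested compounds plus 3 SD, cut at about 5.5% in these data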;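 note: 100% = response to 3 µM Δ7-dafachronic acid high control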
DAX1 inh-1 = inhibitors of human orphan nuclear receptor DAX1 (NR0B1); HEK293 Gal4-DAX1 luciferase reporter, luminescence; inhibition, % at 6.75 µM; actives 0.99% (n = 340,000); AID 504766;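 active = inhibition above the mean over all tested compounds plus 3 SD, cut at about 4.2% in these data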;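 note: 0% = DAX1-transfected cells with DMSO and 100% = empty-vector control cells with DMSO; inhibition shows as a rise in luminescence from relieved DAX1 repression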
hgDAF-12 ag = activates the H. glycines DAF-12 receptor ligand-binding domain; actives 1.8% (n = 370,000); AID 687014; HEK293 GAL4-hgDAF12 UAS-luciferase reporter, agonist luminescence; normalized to butyrate control; activation, % at 6.8 µM;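 active = activation above a cutoff set at the mean of all screened compounds plus 3 SD, cut at about 10% in these data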;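 note: 0% = DMSO wells and 100% = sodium butyrate wells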
DAX1 inh-2 = DAX1 (NR0B1) inhibition, primary screen; HEK293T StAR-luciferase reporter, SF-1/DAX-1 repression relief; inhibition, % at 6.8 µM; actives 1.1% (n = 370,000);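 active = inhibition above the mean over all tested compounds plus 3 SD, cut at about 3.6% in these data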;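 note: 0% = DAX-1 cells with DMSO and 100% = cells lacking DAX-1 with DMSO; higher inhibition means more luminescence from relief of DAX-1 repression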
Starred values were filed as active, the others as inactive; · = not tested or not shown. Only some compounds are listed: those with a hit (about 5.7% of all), similar ones and a draw of the others.

SMILES	ssDAF-12 act	AHR activator	hcDAF12 agonist	DAX1 inh-1	hgDAF-12 ag	DAX1 inh-2
Cn1c(N)c(N=Cc2ccccc2)c(=O)n(C)c1=O	-1	·	0	1	0	-1
Cc1cc(N2CCN(C(=O)Oc3ccc(-c4ccccc4)cn3)CC2)c2ccccc2n1	-3	·	-7	·	-8	-6
Clc1ccc(C2NCCc3sccc32)cc1 (stereo unspecified)	-2	14	0	-1	-2	0
CC(=O)NC(Cc1cccc(F)c1)C(=O)NC1CCN(C(=O)c2cccc(C)c2)CC1 (stereo unspecified)	-1	1	0	5.4*	-3	0
CCOc1ccc2nc(NCCNC(=O)C3CC3)c(C)cc2c1	-1	38	-1	1	-1	0
N#Cc1c(NC(=O)c2ccc(Cn3cc(Br)cn3)o2)sc2c1CCCCC2	-1	48*	0	0	2	0
O=C(NNC(=S)NC(=O)c1sc2ccccc2c1Cl)c1ccc(Cl)cc1	1.2*	110*	5	1	3	1
COc1ccccc1NS(=O)(=O)c1cccs1	-1	-1	0	-1	3	0
COc1ccc2c(c1)S/C(=C\C(=O)c1ccncc1)N2C	0	-5	1	2	12*	1
COc1ccc(C2=NOC(C(=O)O)C2)cc1 (stereo unspecified)	1.8*	14	5	0	3	1
O=c1nc(/C=C/c2ccc(O)c(O)c2)oc2ccccc12	·	·	·	4.8*	·	·
Nc1cc(N)cc(-c2nc3ccccc3o2)c1	-1	72*	-1	2	-2	-1
C/C(=N\NC(=O)C(N)=O)c1ccc(NC(=O)c2cccs2)cc1	0	4	2	·	9	1
O=C1c2ccccc2C(=O)N1OCc1ccccc1	-1	90*	0	-1	0	0
CCn1c(SCc2cccc(OC)c2)nc2ccccc2c1=O	-2	12	1	-1	-1	0
CC(C)Cc1nccs1	-1	0	2	0	-3	0
C/C(=N/NC(=O)CC1N=C(Cc2ccccc2)NNC1=O)c1cccnc1 (stereo unspecified)	-1	62*	-2	1	1	0
CC(c1ccccc1)c1nnc(NC(=O)Nc2ccccc2)s1 (stereo unspecified)	-1	10	-1	-1	3	1
NC(=O)c1c(N)[nH]c(C(=O)c2ccccc2)c1-c1cccc2ccccc12	1.0*	·	2	·	3	·
Cc1cccc(-c2nc(-c3ccncc3)no2)c1	1	4	3	5.3*	11*	2
COc1ccc(NC(=O)c2ccccc2O)c(OC)c1	1	13	5.8*	3	9	3
O=c1[nH]c(C2CCN(S(=O)(=O)c3ccc4c(c3)OCCO4)CC2)nc2c1nnn2Cc1ccc(F)cc1	-2	-1	0	-2	-5	-1
O=C(COc1ccccc1)Nc1cc(Cl)ccc1Cl	0	2	5.9*	4.6*	7	1
COC(=O)C1=C(C)N(Cc2ccc(C(F)(F)F)cc2)C(=NCc2ccc(C(F)(F)F)cc2)NC1c1ccc(F)cc1 (stereo unspecified)	0	·	3	·	1	-1
COc1ccc(C(=O)Nc2ccccc2C(N)=O)cc1	0	9	0	0	13*	2
SMILES	ssDAF-12 act	AHR activator	hcDAF12 agonist	DAX1 inh-1	hgDAF-12 ag	DAX1 inh-2
O=c1oc2ccccc2cc1-c1nnc(NCc2ccco2)s1	0	-9	5	2	12*	3.9*
Brc1ccc(-c2noc(CCc3ccccc3)n2)cc1	-1	1	-1	4.7*	3	1
Cc1cc(C)n(-c2nnc3c4ccccc4n(C)c3n2)n1	-1	4	2	1	11*	2
COc1ccccc1N(CC(O)Cn1c2ccccc2c2ccccc21)S(=O)(=O)c1ccccc1 (stereo unspecified)	-1	45	0	-1	-3	0
CC1=NC(=O)C(N=Nc2ccccc2)N1c1ccccc1 (stereo unspecified)	1	23	5	4.6*	4	1
CC1CCN(C(=O)c2ncn3c2C(=O)N[C@H](C)C3)CC1	-1	·	-1	·	-2	0
COc1ccc(/C=C/C(=O)N(C)C2CCCCC2)cc1Br	-1	-1	-1	3	6	0
CCN(CC)c1ccc(NC(=S)NCC2CCCO2)cc1 (stereo unspecified)	-1	30	2	0	8	4.4*
CN1CCc2c(sc(/N=C/c3cc(C(C)(C)C)ccc3O)c2C#N)C1	-1	8	-2	0	-3	1
COc1ccccc1-c1noc(-c2ccccc2C(=O)NCc2ccco2)n1	-2	50*	1	0	-3	-1
COc1ccc(OC)c(C(=O)c2ccc(C(=O)Nc3ccc4ccccc4c3)cc2)c1	-2	-4	0	-1	2	0
CN(C)c1cccc2c(S(=O)(=O)NCC3CCN(C(=O)C(=O)c4cc5ccccc5o4)CC3)cccc12	-1	·	-2	·	-1	-2
O=[N+]([O-])c1ccc2nc(SCc3cn4cccnc4n3)[nH]c2c1	-1	51*	3	1	2	0
CC1CCC(NC(=O)C2CCC(CNS(=O)(=O)c3cccc4cccnc34)CC2)CC1 (stereo unspecified)	-1	3	3	-1	-1	-1
Cc1ccc(Cc2c(-c3ccccc3)nc3c(C)cc(Br)cn23)cc1	0	·	3	·	0	-1
O=C(Cn1cnc2ccccc2c1=O)Nc1nc2ccccc2s1	0	8	2	1	4	0
O=C(O)c1cc(NC(=O)c2ccc(Cl)c([N+](=O)[O-])c2)cc(C(=O)O)c1	-1	1	0	1	0	1
O=C(O)CSc1cc(NS(=O)(=O)c2ccc(Cl)cc2)c2ccccc2c1O	0	50*	2	-1	1	-1
CC(=O)C1=C(O)C(=O)N(CCc2c[nH]c3ccccc23)C1c1cccc(O)c1 (stereo unspecified)	0	15	5.7*	-1	0	0
O=C1C=C(c2cccc(CO)c2)C[C@@H](c2ccc3c(c2)OCO3)C1	-2	73*	-1	-1	2	-1
COc1cc(OC)cc(C(=O)NCc2ccc3c(c2)OCO3)c1	-1	5	-1	-1	0	1
c1ccc(-c2ccc(C(c3ccccc3)n3ccnc3)cc2)cc1 (stereo unspecified)	-1	48*	-2	0	0	0
